# From PubChem BioAssay
# JMJD2A Tudor: qHTS Assay for Inhibitors of JMJD2A-Tudor Domain; Lysine-specific demethylase 4A (Homo sapiens), O75164; AlphaScreen JMJD2A-Tudor / H3K4me3 peptide binding; Potency, µM (highest dose often 114 µM), inactives show at the top dose activity change, negative = inhibition, hits mostly inhibitors; 4.4% of 390,000 active; note: % is set by controls: 0 for no effect and ±100 for the full control effect; nearly all actives have a fitted effect of over 50% in size
# BAZ2B inh: qHTS Assay for Inhibitors of BAZ2B; Bromodomain adjacent to zinc finger domain protein 2B (Homo sapiens), Q9UIF8; AlphaScreen BAZ2B-H3K14Ac peptide displacement; Potency, µM (top dose mostly 114 µM), inactives show top-dose activity change, negative = inhibition, hits mostly inhibitors; 4.4% of 360,000 active; AID 504333, 2011; note: % is set by controls: 0 for no effect and ±100 for the full control effect; nearly all actives have a fitted effect of over 60% in size
#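 AlphaScreen displacement: compounds (up to 110uM) incubated 30 min at room temperature with a preformed 50 nM BAZ2B/50 nM biotinylated H3K14Ac peptide complex in PBS pH 7.4 with Tween-20. Donor and acceptor beads at 10 ug/mL final added, 20 min light-protected before reading.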
# HP1b chromo inh: HTS for Inhibitors of HP1-beta Chromodomain Interactions with Methylated Histone Tails; 0.56% of 390,000 active; Chromobox protein homolog 1 (Homo sapiens), P83916; AID 540317, 2011; AlphaScreen HP1-beta / biotin-H3K9me3 peptide binding; Potency, µM (doses to about 114 µM), without a hit: at the highest dose activity change, negative = inhibition, actives largely listed as inhibitors; note: nearly all actives have a fitted effect of over 70% in size
#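 AlphaScreen: HP1-beta (50 nM) preformed 30 min with biotin-H3(1-18)K9me3 peptide (50 nM) in PBS pH 7.4, 0.01% Tween-20. Compound added for 30 min at RT, then streptavidin donor/nickel chelate acceptor beads (10 ug/mL) for 30 min.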
# G9a block: qHTS Assay for Inhibitors of Histone Lysine Methyltransferase G9a | G9a H3K9 monomethylation, AlphaScreen, 2 h | Potency, µM (series often up to 102 µM), inactives show at the highest dose activity, negative = inhibition, usual class: inhibitors | 8.8% of 350,000 active; note: % is set by controls: 0 for no effect and ±100 for the full control effect; nearly all actives have a fitted effect of over 75% in size
#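 G9a (20 nM) preincubated 15 min RT with compounds, then 500 nM biotinylated H3K9 peptide and 20 uM SAM added; 2 h RT reaction. Monomethyl-H3K9 product detected by AlphaScreen with anti-H3K9me1 antibody, streptavidin donor and anti-rabbit IgG acceptor beads.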
# L3MBTL1 block: qHTS Assay for the Inhibitors of L3MBTL1; 0.66% of 230,000 active; AID 485360, 2010; Lethal(3)malignant brain tumor-like protein 1 (Homo sapiens), Q9Y468; AlphaScreen L3MBTL1–H3K9me1 peptide binding; Potency, µM (titrated, usually from 57.1 µM), for the others: at the top dose activity, negative = inhibition, actives largely listed as inhibitors; note: % is set by controls: 0 for no effect and ±100 for the full control effect; nearly all actives have a fitted effect of over 60% in size
#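 AlphaScreen assay: L3MBTL1 (50 nM final) was preincubated 30 min at room temperature with biotinylated H3(1-15)K9me1 peptide (75 nM final), then 30 min with library compounds; streptavidin donor and nickel chelate acceptor beads (10 ug/mL final) added, 30 min dark.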
# The depositor's hits bear a star; u = inconclusive; x = no result shown; [ ] = dose if it differs, or a comment. This is a sample that favours compounds with a hit; in the whole collection about 11% have one here. Calls come from the whole dose curve; as a rule, active = well fitted inhibition curve with a large enough effect; inconclusive = small, poorly fitted or top-dose-only effect; inactive = no such curve, though single readings can be large or run the other way. Potency is the fitted concentration of half-maximal effect.
SMILES,JMJD2A Tudor,BAZ2B inh,HP1b chromo inh,G9a block,L3MBTL1 block
Cc1cc(C)c2nc(NNC(=O)c3cc(=O)c4ccccc4o3)sc2c1,56µM*,32µM*,u,8.9µM*,-2%
O=C(CCc1ccccc1)Nc1ncnc2c1C(c1ccccc1)c1c(ccc3ccccc13)O2 (configuration not stated),-35%,x,x,x,x
CN1CCc2c(sc(NC(=O)c3ccco3)c2C(N)=O)C1,-6%,-10%,15%,x,x
COc1cc(C2NC(=S)NC(C)=C2C(=O)c2ccccc2)ccc1O (configuration not stated),-36%,u,-5%,-102%,-4%
O=S(=O)(c1ccc(F)cc1)N(Cc1nc(-c2ccc(Cl)cc2)no1)C1CCCCC1,15%,15%,65%,35%[59 µM],x
CCN1CCc2c(C#N)c(NCc3ccccc3)nc(N(CC)CC)c2C1,u,u,-14%,50µM*,-8%
CCC[n+]1c2ccccc2cc2ccccc21,20µM*,45µM*,-34%,3.5µM*,x
O=C(Nc1ccc(N2CCN(Cc3ccccc3)CC2)cc1)c1ccco1,u,-32%,-15%,79µM*,x
CCOc1ccccc1C(=O)N/N=C/c1cccc2cccnc12,u,45µM*,18%,43%[0.501 µM],-5%
CCOC(=O)Cn1nc(-c2ccccc2)c(-c2ccccc2)nc1=O,-12%,-6%,14%,12%[0.501 µM],x
Cc1cccc(-n2c(O)c(C=Nc3ccccc3-c3n[nH]c(=S)[nH]c3=O)c3ccccc3c2=O)n1,u,-34%,9%,40µM*,-9%
COc1cc(/C=N/N2CCN(C3c4ccccc4-c4ccccc43)CC2)cc(OC)c1O,u,11µM*,-11%,1.6µM*,-9%
O=S(=O)(c1cc(Cl)ccc1Cl)N1CCN(Cc2ccc3c(c2)OCO3)CC1,0%,-22%,45%,-30%,x
O=C(CN1C(=O)COc2ccc(S(=O)(=O)N3CCCCCC3)cc21)NCCc1ccccc1,-17%,-16%,0%,-27%[59 µM],x
Cc1ccc(-c2nc(C#N)c(NCc3cccc4c3OCO4)o2)cc1,u,u,u,10µM*,-8%
COc1ccc(N2CCN(S(=O)(=O)CCNC(=O)Cc3ccc(Cl)cc3)CC2)cc1,-4%,5%,16%[57 µM],-4%[59 µM],x
CCOc1ccc(NC(=O)CSc2nnc(Cc3cccn3C)n2-c2ccc(OC)cc2)cc1,u,u,u,0%[12.7 µM],-6%
COc1ccc(OCCN2C(=O)c3cccc(N)c3C2=O)cc1,34%,39%,98%,29%,x
CCCCn1nc(C(=O)NCc2ccccc2CN2CCCC2)c2ccccc2c1=O,-15%,8%,7%,16%[12.7 µM],0%
C(=N\N=C\c1cccs1)/c1cccs1,-24%,-25%,7%,-19%,-6%
CCn1cc(C(=O)N2CCN(c3ccccc3)CC2)c(=O)c2cc(S(=O)(=O)N3CCC(C)CC3)ccc21,u,x,-16%,u,x
O=C(CCc1nnc(Cc2ccc3c(c2)OCO3)o1)NCc1nc2ccccc2s1,-23%,1%,53%,45µM*,0%
CCNCCNC(=O)c1c(O)c2ccccc2n(CC)c1=O,-25%,-6%,19%,11µM*,-1%
CCOc1ccc(CCNC(=O)c2c(C)oc3ncnc(N4CCOCC4)c23)cc1,-6%,8%[57.1 µM],38%,-10%[59 µM],x
CCC(C(=O)Nc1cc(OC)ccc1OC)n1c(C)c2cnn(-c3ccccc3)c(=O)c2c1C (configuration not stated),u,u,-14%,-41%[59 µM],x
SMILES,JMJD2A Tudor,BAZ2B inh,HP1b chromo inh,G9a block,L3MBTL1 block
COCCn1c(SCC(=O)NC2CC2)nc2ccccc21,-11%,0%,47%,-3%[2.33 µM],3%
COc1cc([N+](=O)[O-])cc(/C=N/NC(=O)Cn2cncn2)c1O,25µM*,32µM*,22%,u,u
COC(=O)[C@@]12CCCCN1[C@H](c1ccc(-c3cccc(Cl)c3)cc1)[C@@H]1C(=O)N(C)C(=O)[C@@H]12,-28%,x,8%,x,3%
CN(C)/C=C1/NC(=S)NC1=O,8.9µM*,-8%,89µM*,35µM*,10%
COc1ccc(N2C(=O)CC(NCC#N)C2=O)cc1 (configuration not stated),-15%,6%,45%,28µM*,-6%
CCOc1ccc(Nc2cc(=O)oc3ccccc23)cc1,-15%,71µM*,19%,14%,-3%
CC(C)CC(c1nnnn1C1CCCC1)N1CCN(C(=O)c2ccco2)CC1 (configuration not stated),50µM*,79µM*,17%,-35%[59 µM],x
Nc1ccc(N2CCCC2)c(S(=O)(=O)Nc2cccc(C(F)(F)F)c2)c1,45µM*,x,u,x,-14%
NC(=O)N/N=C/c1ccc(-c2ccc(S(=O)(=O)Nc3ncccn3)cc2)o1,-12%,-12%,13%,11µM*,-23%
Cc1ccc2nc(-c3ccc(C)s3)c(Nc3ccc4c(c3)OCCO4)n2c1,u,x,7%,-29%[59 µM],x
CCC(CC)c1nnc(NC(=O)c2cc(-c3ccccc3)nc3ccccc23)s1,-9%,10%,37%,45µM*,1%
O=C(CNCC1CCCO1)Nc1ccc(N2CCCCCC2)cc1 (configuration not stated),3.2µM*,35µM*,14µM*,u,x
Cc1nc(SCC(=O)NC2(C#N)CCCC2)n(CC(C)C)c1C,-14%,-2%,19%,40µM*,-7%
CCCCSc1nnc2c(n1)[nH]c1ccccc12,22µM*,u,23%,-3%[12.7 µM],x
O=C(O)CSc1cc(NS(=O)(=O)c2ccc(Br)cc2)c2ccccc2c1O,20µM*,35µM*,14µM*,1.8µM*,x
CCOc1ccc2ncc3c(-c4cccc(OC)c4)nn(-c4ccccc4)c3c2c1,-31%,x,19%,1%[59 µM],x
CCc1ccc(/C([O-])=C(/C(=S)NCCN2CCOCC2)[n+]2ccccc2)cc1,-26%,-22%,-2%,25µM*,x
COc1ccc(CCNC(=O)CS(=O)(=O)c2cn(CC(=O)N3CCOCC3)c3ccccc23)cc1OC,-19%,x,26%,50µM*,x
O=C(N/N=C/c1ccsc1)c1cc(-c2ccncc2)nc2ccccc12,-17%,-25%,16%,3%,-14%
CCOc1ccccc1C(=O)Nc1cc2c(cc1N1CCOCC1)n(C)c(=O)n2C,-22%,u,-10%,-16%[59 µM],x
O=C(CN1CCCC1)Nc1ccc2c(c1)CCC2,3.2µM*,50µM*,-4%,25µM*,-3%
